For 40 sequences, PBM binding z-score results are on record in the supplement of paper PMC6555819.

The assay relates to VDR:RXRa (NR concentration 270 nM, RXRa partner concentration 90 nM). Put plainly: PBM binding z-score (relative to random genomic background probes); higher = stronger binding; sequences stand for … in GC…GCGATTGACAGCGTAGAATGAAGG
As to the method:
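Protein-binding microarray (Agilent 4x180K custom design, double-stranded 60-nt probes: 5' GC cap, 34-nt variable region, 24-nt constant primer region; full probe sequence given). Purified or IVT nuclear receptor:RXRα heterodimers (3:1 NR:RXRα, mostly 270:90 nM) or homodimers were incubated for 1 h in PBS with 2% milk and no ligand, then detected with Alexa488 antibodies. Fluorescence from o1-orientation probes (~5 replicates averaged) was converted to z-scores against 500 random hg19 background probes. Variable regions are seed direct-repeat (DR0–DR5) sites, all their single-nucleotide variants and half-site ablations.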
For ACAGACAGGTGATGAAGTTAACTCAGGCTATCAT, the PBM binding z-score amounted to 0.117.
Next, GCTCGGAGGTCAAGGTCAGAGCTTTGTCCGTAGA: 5.06.
Next, TCTTGTAGATCAGCACGTTAAGAAAGCTGGCCAA: 0.0103.
Next, CCTACTGGGCCATTCAGAGGTAATTGATCATATG: -0.36; CCTACTGGGCCATTCAGACGTCATTGATCATATG: -0.521; CCTACTGGGCCAAAAGTCATTGATTCCAATGCTC: -0.0662.
On to TCATATAGGTAATACAGCTGAAAGTCGGCATCTA, for which the PBM binding z-score was 0.891.
The sequence ACTTACGGGTCCACGAGGTTATAGCACGCGTATA displayed a PBM binding z-score of 3.52.
Next, TAGCCTAGGTCATCGGGCCAGTATAGTACGCATC: 2.24; CCTGACGGGTCACTCCAGGTTATAGCATCGGAGT: 3.46.
Next, CAAACTAGGTCAAGGTCAAAGACGGTTTGTGCCA: 4.74.
Next, TCATATAGGTAAATGCTACGTGAAAGTCCGATCT: 0.947; TCTTTTAGATCAAGCAGGTTAAGAAAGCCTGAGT: 0.762; AGAATGAGTTTACCAAAGATCAGGGAAACGCTTG: 1.05.
As for AGAATGAGGTTATCAAGATCAGGGAATTGCGGTC, the PBM binding z-score was 2.56.
ATATATAGGTTATCGGGTCATTCAGTTTGCGCAT yielded a PBM binding z-score of 5.37.
Next, CCAAGTTGGTCAGGAGGTCACACACCGGATATGA: 4.08; TCGAGTAGGTTACCAATGGGGCATTCTGCTTTCT: -0.0796; TTACCAAGGGGAAAGGTCGTTGATGCACGCCTTG: 1.98.
Next, TAGCCTAGGTCAGATCGTGCCAGTATACGCTATA: 0.516; CAAACTAGGTCACGAATGGTCAAAGTCGAATGAC: 3.05.
Next, TCTATTAGTTGATCAGGGCAACCGAAACAGCGGA: 0.669; AACTCTAGGTAAAAGTTCAGTGAATCCCGAGGAT: 1.11.
GCTTGTAGATCAAAGTTAAGAAAGACTAAGCTAA had a PBM binding z-score of -0.483.
Next, CCGACTGGGGCAAGGTTAACATAACGCACAGCCA: 0.295.
Next, ACATACAGGTGATGAAGGTAACTCAGGCTATCAT: 0.555; TCTCTGAGGACACGAAAGGTCAGAGCTCGACATC: 3.54; TCATATGGGTAAAAGGTGAAAGTCGGTGTGGTAA: 1.34.
Next, TCATATAGGTGAACAGGTGAAAGTCCGTAAGTTA: 1.19.
For the sequence TCATATAGGTAACACAGGTGAAAGTCGGCATCTA, the PBM binding z-score was 1.49.
Next, GTTTGTAGATCAAGGTTAAGAAAGACTAAGCTAA: 1.03; AGAACGAGGGCACGATGAGTTGATAGCAGAGTAG: 2.32.
Next, TAGCCGAGGTCATGCGGGCCAGTATAGTGTCGGC: 5.82; CCGACTGGGACAGAAAGGTTACCATACCATCCGG: 0.351.
Next, GTACCAAGGTGCATAGGTCGTTGATGAGTAGGCG: 0.717.
In turn, TCATATAGGTAAAAGGTGAAAGTGGGTGTGGTAA yielded a PBM binding z-score of 2.
For the sequence CCGCGGAGGACAGAAGGTCAGAGCTGTCCGCTTT, the PBM binding z-score is 0.646.
Next, CCTACTGGGCCAAAGTCATTGATCAGTCAAAGCA: -0.45; GAAACGAGGGCAAGTTGATAGCAGAGTTTGATGG: 1.51; CTACTAAGGTGAACAAGGTCGTTGATTACTATTC: 6.38.
